# The whole screen tested about 2,400 compounds, of which about 750 (31%) were called active.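 The calls were made as follows: active = median signal gain over dofetilide-blocked control wells reaching their mean plus 3 SD, so readout 1 at least 0; inactive = the rest.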 This is one part of the list.
# Target: Voltage-gated inwardly rectifying potassium channel KCNH2 (Homo sapiens) (UniProt Q12809)
# Assay: hERG protection against dofetilide inhibition, confirmation, cell-based, thallium flux, duplicate retest, dofetilide IC70 (AID 1835)
# Conditions: hERG cell line, FluxOR thallium flux, dofetilide-blocked; at 10 µM; active compounds read high
# Chain of Voltage-gated inwardly rectifying potassium channel KCNH2 (Homo sapiens) (Q12809 whole entry, looked up): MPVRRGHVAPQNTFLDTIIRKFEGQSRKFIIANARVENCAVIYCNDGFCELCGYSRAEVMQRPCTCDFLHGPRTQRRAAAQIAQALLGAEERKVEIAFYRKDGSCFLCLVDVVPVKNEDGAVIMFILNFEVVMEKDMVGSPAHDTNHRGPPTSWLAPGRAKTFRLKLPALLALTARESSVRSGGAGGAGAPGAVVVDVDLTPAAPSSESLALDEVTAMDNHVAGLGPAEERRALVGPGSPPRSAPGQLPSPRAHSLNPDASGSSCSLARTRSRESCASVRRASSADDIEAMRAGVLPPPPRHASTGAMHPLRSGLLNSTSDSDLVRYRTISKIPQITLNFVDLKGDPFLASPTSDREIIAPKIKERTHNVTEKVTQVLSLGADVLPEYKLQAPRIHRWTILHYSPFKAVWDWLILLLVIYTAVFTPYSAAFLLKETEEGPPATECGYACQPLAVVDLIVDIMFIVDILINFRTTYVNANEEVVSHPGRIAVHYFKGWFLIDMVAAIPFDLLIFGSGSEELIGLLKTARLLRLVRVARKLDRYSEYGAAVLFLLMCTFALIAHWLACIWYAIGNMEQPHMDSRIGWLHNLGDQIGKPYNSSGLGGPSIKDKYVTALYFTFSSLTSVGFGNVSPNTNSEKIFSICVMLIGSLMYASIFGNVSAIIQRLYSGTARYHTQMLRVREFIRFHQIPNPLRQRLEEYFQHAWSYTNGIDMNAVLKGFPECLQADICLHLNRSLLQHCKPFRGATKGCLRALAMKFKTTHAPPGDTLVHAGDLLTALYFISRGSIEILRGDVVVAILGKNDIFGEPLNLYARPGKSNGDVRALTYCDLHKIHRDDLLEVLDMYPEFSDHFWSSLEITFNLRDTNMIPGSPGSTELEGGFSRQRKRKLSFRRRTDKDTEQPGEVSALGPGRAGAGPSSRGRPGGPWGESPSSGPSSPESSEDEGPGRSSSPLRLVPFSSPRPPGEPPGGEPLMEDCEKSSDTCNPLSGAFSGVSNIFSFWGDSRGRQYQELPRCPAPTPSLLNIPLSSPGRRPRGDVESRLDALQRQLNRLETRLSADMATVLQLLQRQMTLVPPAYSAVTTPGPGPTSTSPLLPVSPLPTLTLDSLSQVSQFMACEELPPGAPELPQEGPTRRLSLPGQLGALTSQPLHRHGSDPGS
row,Compound,"activity increase over dofetilide control, less the hit threshold"
1,S=c1[nH]nc(-c2ccccc2)n1/N=C/c1ccc(-c2ccccc2Cl)o1,-4% (inactive)
2,COc1ccccc1/C=C1\SC(=S)N(NS(=O)(=O)c2ccc(C)cc2)C1=O,-20% (inactive)
3,O=C(COC(=O)C1C2CC3OC(=O)C1C3C2)Nc1ccc(Cl)cc1 (centres undefined),-17% (inactive)
4,CCOC(=O)N1CCN(C(=O)CCn2c(=S)[nH]c3ccsc3c2=O)CC1,-6% (inactive)
5,O=C(CC1NC(=O)NC1=O)Nc1ccccc1 (centres undefined),-19% (inactive)
6,Cc1ccc(NC(=O)c2ccc(CNS(=O)(=O)c3cccc(C(F)(F)F)c3)cc2)cc1,-1% (inactive)
7,Cc1ccc(C(=O)CC(=O)COc2ccc(Cl)cc2C)cc1,24% (active)
8,N=c1c2cn[nH]c2nc(SCC(=O)c2ccc(Br)cc2)n1-c1ccc(Br)cc1,-3% (inactive)
9,COc1ccccc1Nc1nnc(SCC(=O)Nc2nc(-c3ccc(F)cc3)cs2)s1,-24% (inactive)
10,O=C(NC(=S)NCCC1=CCCCC1)c1ccco1,50% (active)
11,C=CCn1c(O)c(N=NC(=S)Nc2ccc(OC)c(Cl)c2)c2ccccc21,7% (active)
12,O=C(O)C/C(=C\c1cc(Br)cs1)c1nc2ccccc2o1,-6% (inactive)
13,CCCOc1ccc(-c2c(C(=O)N/N=C/c3ccccc3OCC)nnn2-c2nonc2N)cc1,-7% (inactive)
14,O=C(Nc1ccccc1C(=O)O)c1cncc(Br)c1,12% (active)
15,CC12CN3CC(C)(CN(C1)C3c1ccc3c(c1)OCO3)C2=O (centres undefined),-8% (inactive)
16,Cc1cc(F)ccc1NC(=O)C1CCN(C(=O)Nc2ccccc2)CC1,-17% (inactive)
17,CCOc1cc(N2CCOCC2)c(OCC)cc1NC(=O)Cn1nc(C)c([N+](=O)[O-])c1C,16% (active)
18,O=C(CSc1nnc(SCc2ccccc2)s1)N/N=C/c1ccc(Cl)cc1Cl,-6% (inactive)
19,Cc1ccsc1/C=N/NC(=O)CNC(=O)c1ccccc1,-2% (inactive)
20,CC1=CC(=O)C(C(C)C)=CC1=NC(=O)c1ccc(C)cc1,-36% (inactive)
21,Cc1sc2nc(C(C)C)nc(SCC(=O)NCc3ccco3)c2c1C,16% (active)
22,S=c1nc[nH]c2c1sc1nc(N3CCOCC3)c3c(c12)CCCC3,58% (active)

row,Compound,"activity increase over dofetilide control, less the hit threshold"
1,Cc1ccc(/C=N/N2C(=O)c3ccccc3NC2c2ccc(C)cc2)cc1 (centres undefined),-7% (inactive)
2,CC(Oc1ccc(Br)cc1Br)C(=O)Nc1cccnc1 (centres undefined),9% (active)
3,CNC(=O)c1cc(C(=O)c2ccc(F)cc2C(F)(F)F)c[nH]1,-7% (inactive)
4,O=C1C=C(NCCN2CCOCC2)C(=O)c2cnccc21,-3% (inactive)
5,O=C(NCc1ccco1)C1CCN(C(=O)Cc2ccccc2)CC1,-7% (inactive)
6,CC(C)(C)c1ccc(C(=O)NC(=S)Nc2nc3c(s2)CCCC3)cc1,13% (active)
7,O=C(C1CC(=O)N(c2ccc3c(c2)OCCO3)C1)N1CCCC(C(F)(F)F)C1 (centres undefined),-15% (inactive)
8,Nc1ccc2c(c1)C(=O)C(=O)c1ccccc1-2,10% (active)
9,C=CCn1c(=S)[nH]c2nc3c(cc2c1=O)CCCC3,-9% (inactive)
10,COc1ccc2[nH]c3c(=O)n(CCN4CCOCC4)cnc3c2c1,-14% (inactive)
11,CCCCCCc1cc2cc(-c3nnc(-c4ccccc4)o3)c(=O)oc2cc1O,-13% (inactive)
12,COc1ccc(CNC(=O)C(=O)c2cn(CC(=O)N3CCCC3)c3ccccc23)cc1,-21% (inactive)
13,O=C(NC(=S)Nc1cccc(Cl)c1)c1cncc(Br)c1,-10% (inactive)
14,CCCCc1cc(=O)oc2c(C)c(OCC(=O)NCc3ccccn3)ccc12,-9% (inactive)
15,S=c1[nH]c2cc(Cl)ccc2s1,93% (active)
16,CCOc1ccc(C(=O)Nc2ccccc2C(=O)O)cc1,3% (active)
17,COC(=O)C1=C(C)N(CC2CCCO2)C(=O)/C1=C\c1ccc(O)cc1 (centres undefined),8% (active)
18,COc1cc(Cl)cc(C(c2c(C(=O)O)[nH]c3ccccc23)c2c(C(=O)O)[nH]c3ccccc23)c1O,-20% (inactive)
19,Cc1ccc(Cl)cc1NC(=S)N/N=C/c1cccc2ccccc12,-11% (inactive)
20,COc1ccc(N2CC(C(=O)OCC(=O)Nc3ccccc3C)CC2=O)cc1 (centres undefined),-5% (inactive)
21,COc1ccc(CCNC(=O)CC(NS(=O)(=O)c2ccc(NC(C)=O)cc2)C(C)C)cc1OC (centres undefined),-8% (inactive)
22,N=c1sccn1CC(=O)Nc1ccccc1Cc1ccccc1,-7% (inactive)

row,Compound,"activity increase over dofetilide control, less the hit threshold"
1,Nn1c(SCC(=O)Nc2ccc(F)cc2)nnc1C1CCCCC1,-24% (inactive)
2,COc1ccc(N2CCN(CC(O)COc3ccc(F)cc3)CC2)cc1 (centres undefined),-8% (inactive)
3,CCOC(=O)C1C(c2ccccc2)C(C(=O)OCC)C1c1ccccc1 (centres undefined),-6% (inactive)
4,O=C(NCC1CCS(=O)(=O)C1)Oc1ccccc1 (centres undefined),-15% (inactive)
5,Nc1nonc1-n1nnc(C(=O)N/N=C/c2cccc(Cl)c2Cl)c1CN1CCCC1,5% (active)
6,O=C(NCc1cccs1)C1CC(c2ccc(F)cc2)=NO1 (centres undefined),-24% (inactive)
7,CN(C)CCNc1ncnc2c1sc1nc(N3CCCC3)c3c(c12)CC(C)(C)OC3,-10% (inactive)
8,CCOC(=O)c1cnc(-n2nc(C)cc2C)nc1NNc1nc(-c2ccccc2)cc(-c2ccccc2)n1,-12% (inactive)
9,Cc1ccc2c(c1)c1nnc(SCC(=O)Nc3ccc(N(C)C)cc3)nc1n2CC(=O)O,-9% (inactive)
10,Cc1ccc(NC(=S)NC(=O)c2ccc(Br)o2)c(C)c1,0% (inactive)
11,c1ccc(CCCNc2ncnc3nc[nH]c23)cc1,11% (active)
12,Cc1cccc(C(=O)NC(=S)N(C)C2CCCCC2)c1,21% (active)
13,CC(=O)NCCC(=O)N(C)CC1CCN(CCc2cccc(C(F)(F)F)c2)CC1,-6% (inactive)
14,CSc1nc2sc3c(c2c(=S)[nH]1)CC(C)(C)OC3,81% (active)
15,COC(=O)c1ccc(NN=Nc2ccc(C)cc2)cc1,-6% (inactive)
16,Oc1c(N=NC(=S)Nc2ccccc2F)c2ccccc2n1Cc1ccc(Cl)cc1,-2% (inactive)
17,CCCCn1nnc(NC(=O)c2ccc(-c3cccc([N+](=O)[O-])c3)o2)n1,-6% (inactive)
18,O=c1c2ccccc2nc(-c2ccc(Cl)c(Cl)c2)n1O,36% (active)
19,Cc1nnc2c(SC(C)C)nc3ccccc3n12,-19% (inactive)
20,COc1ccc(/C=C/C(=O)Nc2ccccc2C(=O)O)cc1,5% (active)
